Assay results as given in PubChem BioAssay (NCATS).
“And” between values parts separate entries of the source, which are not always exact repeats. Equal entries are not always repeated. Inconclusive results are not listed. Entries that show only a call come without a potency. The source made the active and inactive calls. Unless noted, calls come from the whole dose curve; as a rule, active = well fitted curve in the direction sought with a large enough effect; inconclusive = small, poorly fitted or top-dose-only effect, or another doubt; inactive = no such curve, though single readings can be large; an effect the other way counts as inactive or inconclusive.

Tests used:
[1] = Cell Viability - Jurkat (AID 426;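 active = dose-dependent loss of cell ATP signal giving a full or clear fitted curve, ranked by lower potency value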;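 note: potency is the fitted concentration of half-maximal effect; cells exposed to compound for 40 hours at 37 °C before ATP read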); conditions: qHTS
Summary of the method: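 Seed 5000 Jurkat E6-1 cells/well; add compound; incubate 40 hr at 37 °C; add CellTiter-Glo; wait 20 min at room temperature; read luminescence. Fit concentration-response with Hill equation for AC50.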

[2] = Cell Viability - Hek293 (AID 427;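 active = compounds whose dose-response curve shows a full or clear partial loss of cell viability, called from curve shape rather than a numeric limit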;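 note: potency is the fitted concentration of half-maximal effect; cells exposed to compound for 40 hours at 37 °C before reading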); conditions: qHTS
Summary of the method: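 qHTS, human embryonic kidney (adenovirus-transformed) cells; 40 hr cpd, 37 °C; CellTiter-Glo ATP luminescence. Norm: DMSO = 0, 100 uM tamoxifen = 100% inhibition. Hill-fit AC50.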

[3] = Cell Viability - NIH 3T3 (AID 541); conditions: NIH 3T3 cell viability, qHTS; activity change, negative = cytotoxicity: at 92.2 µM (top of the series);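 note: cells exposed to compound for 40 hours; nearly all actives have a fitted effect of over 25% in size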
Summary of the method: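 AC50 values reflect concentration-dependent loss of intracellular ATP in NIH 3T3 cells after 40 hr treatment in complete culture medium, quantified by luciferase-based luminescence.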

[4] = Cellular Toxicity (caspase-3) NIH 3T3 (AID 666);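 note: caspase signal read after 16 h compound exposure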
Summary of the method: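 Concentration-response qHTS in NIH 3T3 mouse fibroblasts scores caspase-3/7 activation as rising luminescence after 16 hr compound exposure. Signals are scaled between DMSO-only and 100 uM tamoxifen.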

[5] = Cell Viability - LYMP2-001 (AID 921);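 note: cells exposed to compound for 24 h at 37 °C; nearly all actives have a fitted effect of over 70% in size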; note: potency is the fitted concentration of half-maximal effect
Summary of the method: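 CellTiter-Glo luminescence (intracellular ATP) after 24 hr compound exposure at 37 C, 2500 lymphoblastoid cells/well in complete medium. AC50 fitted with standard Hill equation; tetraoctylammonium bromide positive control.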

[6] = Cell Viability - LYMP2-021 (AID 974);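 note: compound exposure lasts 24 hours at 37 °C; nearly all actives have a fitted effect of over 55% in size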; note: potency is the fitted concentration of half-maximal effect
Summary of the method: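 Concentration-response cytotoxicity in a human lymphoblastoid line: 24 hr treatment at 37 C in complete culture medium, tetraoctylammonium bromide as positive control, luminescent ATP quantitation as viability measure.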

[7] = Cell Viability - LYMP2-010 (AID 981);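 note: cells exposed to compound for 24 hours at 37 °C; nearly all actives have a fitted effect of over 55% in size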; note: potency is the fitted concentration of half-maximal effect
Summary of the method: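 Acute toxicity is scored as a concentration-dependent loss of cellular ATP in human lymphoblastoid cells after 24 hr compound exposure in complete medium. Tetraoctylammonium bromide is the positive control.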

[8] = Cell Viability - LYMP2-012 (AID 982);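 note: cellular ATP by luciferase luminescence where a drop means cytotoxicity; cells exposed to compound for one day before reading; nearly all actives have a fitted effect of over 55% in size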
[9] = Cell Viability - LYMP2-016 (AID 984);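 note: cells exposed to compound for 24 hours at 37 °C; nearly all actives have a fitted effect of over 55% in size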
Summary of the method: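 qHTS, 1536-well: 2500 LYMP2-016 cells/well, 5 hr 37 C, compound added, 24 hr 37 C, CellTiter-Glo 30 min RT, luminescence. Tetraoctylammonium bromide positive control. AC50 via Hill fit.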

[10] = Cell Viability - LYMP2-018 (AID 985); note: nearly all actives have a fitted effect of over 50% in size
Summary of the method: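 Acute cytotoxicity is scored as a concentration-dependent drop in intracellular ATP after 24 hr exposure of the lymphoblastoid line in complete culture medium, measured by luciferase luminescence. Potency is expressed as AC50 from Hill modelling.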

[11] = Cell Viability - LYMP2-020 (AID 986)
Summary of the method: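 Acute cytotoxicity in a human lymphoblastoid line is scored as a concentration-dependent fall in cellular ATP after 24 hr at 37 C in complete medium. The positive control is tetraoctylammonium bromide, and potency is given as Hill-fit AC50.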

[12] = Cell Viability - LYMP2-022 (AID 987); note: nearly all actives have a fitted effect of over 55% in size; note: potency is the fitted concentration of half-maximal effect
Summary of the method: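 Acute toxicity in a human lymphoblastoid line is scored as decreased intracellular ATP after 24 hr compound treatment at 37 C. ATP is measured by CellTiter-Glo luminescence; curves are fitted with the Hill equation to give AC50.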

[13] = Cell Viability - LYMP2-024 (AID 988); note: nearly all actives have a fitted effect of over 60% in size; note: potency is the fitted concentration of half-maximal effect
Summary of the method: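 Acute toxicity is measured as concentration-dependent loss of intracellular ATP in a human lymphoblastoid line treated 24 hours at 37 C. Luciferase luminescence quantifies ATP; AC50 values come from standard Hill-equation modelling.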

[14] = Cell Viability - LYMP2-026 (AID 989);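 note: cells exposed to compound for 24 h at 37 °C; nearly all actives have a fitted effect of over 50% in size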
Summary of the method: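 Concentration-dependent loss of intracellular ATP in human lymphoblastoid cells after 24 hr at 37 C, quantified by luciferase luminescence. AC50 derived from standard Hill equation.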

[15] = qHTS Assay for Identification of Small Molecule Inducers of Hypoxia Response (AID 2120; active = well fitted curve in the direction sought with a large enough effect in the signal ratio, with a control signal flat, not every such curve was filed as active; the % refers to the signal ratio)
Summary of the method: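 Induction of beta-lactamase reporter activity was measured in CellSensor HRE-bla ME-180 cells after 17 h compound treatment at 37 degrees C, using CCF4 substrate and the 460nm/530nm emission ratio to derive AC50 values.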

[16] = qHTS assay for small molecule agonists of retinoid X receptor alpha signaling (AID 588544; calls by dose curve); conditions: HEK293T RXRa-UAS-bla, beta-lactamase reporter, 18 h; 530 nm emission
[17] = target: Retinoic acid receptor RXR-alpha (Homo sapiens) (UniProt P19793); assay: as above
Retinoic acid receptor RXR-alpha (Homo sapiens), sequence (P19793 whole entry, looked up): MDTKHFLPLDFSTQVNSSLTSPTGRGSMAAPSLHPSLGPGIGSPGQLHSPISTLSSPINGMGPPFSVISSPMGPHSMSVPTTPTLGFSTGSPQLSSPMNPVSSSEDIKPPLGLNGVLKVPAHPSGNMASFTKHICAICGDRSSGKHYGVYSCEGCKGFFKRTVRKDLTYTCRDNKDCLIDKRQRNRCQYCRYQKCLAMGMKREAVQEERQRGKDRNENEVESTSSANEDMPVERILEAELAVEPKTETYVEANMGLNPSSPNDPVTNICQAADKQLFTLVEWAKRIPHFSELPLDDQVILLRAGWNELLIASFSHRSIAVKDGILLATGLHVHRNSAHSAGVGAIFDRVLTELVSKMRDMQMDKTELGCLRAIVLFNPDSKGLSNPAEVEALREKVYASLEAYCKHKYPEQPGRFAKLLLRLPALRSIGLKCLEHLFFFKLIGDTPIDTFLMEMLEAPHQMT

[18] = target: Thyroid hormone receptor beta (Homo sapiens) (UniProt P10828); assay: qHTS assay for small molecule antagonists of thyroid hormone receptor beta signaling (AID 588547; active = well fitted inhibition curve with a large enough effect in the signal ratio, with a control signal flat, not every such curve was filed as active; the % refers to the signal ratio;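 note: cells stimulated with 0.4 nM T3 agonist during compound exposure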); conditions: TR-UAS-bla HEK293, beta-lactamase ratio, antagonist mode, 18 h
Thyroid hormone receptor beta (Homo sapiens), sequence (P10828 whole entry, looked up): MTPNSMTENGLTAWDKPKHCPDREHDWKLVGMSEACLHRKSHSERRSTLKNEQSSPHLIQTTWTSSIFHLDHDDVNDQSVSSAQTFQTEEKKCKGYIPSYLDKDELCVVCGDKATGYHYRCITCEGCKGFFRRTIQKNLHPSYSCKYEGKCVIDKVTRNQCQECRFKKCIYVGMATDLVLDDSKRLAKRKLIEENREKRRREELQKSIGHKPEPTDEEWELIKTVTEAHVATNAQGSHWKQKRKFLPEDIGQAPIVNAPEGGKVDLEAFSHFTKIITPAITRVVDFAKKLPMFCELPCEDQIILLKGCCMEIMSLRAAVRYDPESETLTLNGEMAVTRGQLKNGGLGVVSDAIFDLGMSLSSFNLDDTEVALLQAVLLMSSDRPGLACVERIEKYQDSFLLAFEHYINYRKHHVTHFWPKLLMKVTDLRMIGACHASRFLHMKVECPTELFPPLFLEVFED
Summary of the method: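 TR-UAS-bla GripTite HEK293 cells in 2% charcoal/dextran FBS medium; compounds 0.59 nM to 92 uM with T3 at 0.4nM final, 18 h at 37 C. Beta-lactamase read by CCF4 fluorescence (460/530 nm); Hill fits gave IC50 and efficacy.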

[19] = qHTS assay for small molecule disruptors of the mitochondrial membrane potential - 5 hr assay (AID 651755; calls by dose curve; note: nearly all actives have a fitted effect of over 40% in size)
Summary of the method: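 HepG2 cells (2,000/well), attached overnight, exposed to compound 5 hr at 37C, then Mito-MPS dye 30 min. Fluorescence read for monomers (490/535 nm) and aggregates (540/590 nm).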

[20] = target: Tumor necrosis factor (Homo sapiens) (UniProt P01375); assay: qHTS assay to identify small molecules that stimulate Tumor Necrosis Factor-alpha (TNF-alpha) secretion (AID 651757; active = well fitted curve in the direction sought with a large enough effect in the signal ratio; the % refers to the signal ratio)
Tumor necrosis factor (Homo sapiens), sequence (P01375 whole entry, looked up): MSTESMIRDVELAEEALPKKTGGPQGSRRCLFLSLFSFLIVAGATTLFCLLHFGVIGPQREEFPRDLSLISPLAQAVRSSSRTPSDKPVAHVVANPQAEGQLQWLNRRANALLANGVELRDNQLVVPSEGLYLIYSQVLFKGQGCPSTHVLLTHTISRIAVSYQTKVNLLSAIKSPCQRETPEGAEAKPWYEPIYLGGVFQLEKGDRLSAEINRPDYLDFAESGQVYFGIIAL
Summary of the method: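 Secreted TNF-alpha from compound-treated THP-1 cells (17 hrs, 37 C) was quantified with a homogeneous time-resolved fluorescence antibody assay.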

| SMILES | Potency [1] | Potency [2] | activity change, negative = cytotoxicity [3] | outcome [4] | Potency [5] | Potency [6] | Potency [7] | Potency [8] | Potency [9] | Potency [10] | Potency [11] | Potency [12] | Potency [13] | Potency [14] | outcome [15] | max response [16] | Potency [17] | activity change % (negative = inhibition) [18] | Potency [19] | outcome [20] |
| --- | --- | --- | --- | --- | --- | --- | --- | --- | --- | --- | --- | --- | --- | --- | --- | --- | --- | --- | --- | --- |
| OCC(Br)CBr (stereo not drawn) | > 92 µM (inactive) | > 92 µM (inactive) | -14.7% (inactive) | inactive | inactive | inactive | inactive | inactive | inactive | inactive | inactive | inactive | inactive | inactive | inactive | -16% | inactive | 1.09% (inactive) | inactive | inactive |
| Brc1ccc(Oc2cc(Br)c(Br)cc2Br)c(Br)c1 |  |  | -13.1% (inactive) and -22.5% (inactive) | inactive | inactive | inactive | inactive | inactive | inactive | inactive | inactive | inactive | inactive | inactive | inactive |  |  | 8.45% (inactive) and -8.42% (inactive) |  | inactive |
| C=C(C)C#N | > 92 µM (inactive) | > 92 µM (inactive) | -26.6% (inactive) | inactive |  |  | inactive | inactive |  | inactive | inactive |  |  |  | inactive | 5.57% and -6.47% | inactive | -13.7% (inactive) and -1.19% (inactive) |  | inactive |
| Cc1ccc(O)c(C)c1 | > 92 µM (inactive) | > 92 µM (inactive) | 3.22% (inactive) | inactive | inactive | inactive |  | inactive | inactive | inactive | inactive | inactive | inactive | inactive | inactive | -1.3% and -5.42% | inactive | 2.23% (inactive) and -13.2% (inactive) and -16.1% (inactive) | inactive | inactive |
| Cc1cccc(C#N)c1 | > 92 µM (inactive) | > 92 µM (inactive) | -15.8% (inactive) | inactive | inactive | inactive | inactive | inactive | inactive | inactive | inactive | inactive | inactive | inactive | inactive | -7.67% | inactive | 7.42% (inactive) | inactive | inactive |
| C=CC1CC=CCC1 (stereo not drawn) | > 92 µM (inactive) | > 92 µM (inactive) | 4.42% (inactive) | inactive | inactive | inactive | 39.8 µM (active) | inactive | inactive | inactive | inactive | inactive |  | inactive | inactive | 0.848% and 1.74% | inactive | 13.7% (inactive) and -3.35% (inactive) | inactive | inactive |
| CCOP(=S)(OCC)Oc1ccc([N+](=O)[O-])cc1 | > 92 µM (inactive) | > 92 µM (inactive) | -19.3% (inactive) | inactive | inactive | inactive | inactive | inactive | inactive | inactive | inactive | inactive | inactive | inactive | inactive | -6.89% and 6.11% | inactive | 9.15% (inactive) and -8.55% (inactive) | inactive | inactive |
| CC(C)(OO)c1ccccc1 | 28.3 µM (active) | > 92 µM (inactive) | -123% (active) |  | 39.8 µM (active) | 50.1 µM (active) | 25.1 µM (active) |  | inactive |  | inactive | 39.8 µM (active) | 31.6 µM (active) | inactive | inactive | 21.6% and -3.11% | inactive | 14.1% (inactive) and -10.7% (inactive) | inactive | inactive |
| Oc1ccc(Cl)cc1Cl | > 92 µM (inactive) | > 92 µM (inactive) | -8.01% (inactive) | inactive | inactive | inactive | inactive | inactive | inactive | inactive | inactive | inactive | inactive | inactive | inactive | 1.97% | inactive | 16.9% (inactive) and -6.49% (inactive) | inactive | inactive |
| C=CC(=C)C | > 92 µM (inactive) | > 92 µM (inactive) | -9.16% (inactive) | inactive | inactive | inactive | inactive | inactive | inactive | inactive | inactive | inactive | inactive | inactive | inactive | 8.28% | inactive | 3.52% (inactive) | inactive | inactive |
